Screens deposited in PubChem BioAssay by several laboratories.
In the library only some 3.5% were active in any assay of this set; here they are far more common.
Mtb FBA inh – Mtb FBA enzyme inhibitors, primary screen, biochemical, fluorescence, strain H37Rv | inhibition, % at 1 µM | purified M. tuberculosis FBA, fluorescence read-out | 2.3% of 360,000 active | Fructose-bisphosphate aldolase (Mycobacterium tuberculosis (strain ATCC 25618 / H37Rv)), …
Mtb UGM inh – M. tuberculosis UGM enzyme inhibitors, primary screen, biochemical, fluorescence polarization, single point | 0.06% of 320,000 active | UDP-galactopyranose mutase (Mycobacterium tuberculosis (strain ATCC 25618 / H37Rv)), … | purified UGM, fluorescence polarization probe displacement | inhibition, % at 10 µM; in the data active = inhibition above about 10%, passing the limit was not always enough
Rv3671c protease – Rv3671c serine protease inhibitors, primary screen, biochemical, fluorescence polarization, M. tuberculosis H37Rv; inhibition, % at 5.96 µM; 0.048% of 320,000 active; AID 2606, 2010; in the data active = inhibition above about 38%;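 also: extracellular domain of Rv3671c used as enzyme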
Target sequence (P9WHR9 whole entry, looked up, the tested form may be a part): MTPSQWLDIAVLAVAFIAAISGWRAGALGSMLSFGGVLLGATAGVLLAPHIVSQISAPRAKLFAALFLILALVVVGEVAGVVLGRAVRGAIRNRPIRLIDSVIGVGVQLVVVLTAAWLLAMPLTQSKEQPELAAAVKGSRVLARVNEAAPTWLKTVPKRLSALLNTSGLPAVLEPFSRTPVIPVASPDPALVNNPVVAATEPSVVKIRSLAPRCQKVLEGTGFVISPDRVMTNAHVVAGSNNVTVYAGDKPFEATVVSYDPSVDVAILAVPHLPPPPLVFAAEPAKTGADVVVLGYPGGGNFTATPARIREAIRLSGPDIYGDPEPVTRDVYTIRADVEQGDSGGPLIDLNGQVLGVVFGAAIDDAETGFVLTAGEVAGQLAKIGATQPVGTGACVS
GDH-TPI counter-1 – GDH-TPI coupling enzyme inhibitors, primary screen, artefact control for M. tuberculosis FBA inhibitor project, biochemical, absorbance, full deck. GDH-TPI coupled enzyme counterscreen, NADH absorbance. inhibition, % at 4.8 µM. 1.2% of 360,000 active. AID 588335, 2011; in the data active = inhibition above about 30%
Mtb FBA confirm – M. tuberculosis aldolase blockers, biochemical, fluorescence, strain H37Rv, confirmation; purified M. tuberculosis FBA, fluorescence read-out; inhibition, % at 1 µM; 78% of 5,600 active; shares compounds with Mtb FBA inh
GDH-TPI counter-2 – GDH-TPI coupling enzyme inhibitors, artefact control for M. tuberculosis FBA inhibitor project, biochemical, fluorescence, high throughput; GDH-TPI coupled enzyme counterscreen; AID 652141, 2013; shares compounds with Mtb FBA inh; inhibition, % at 1 µM; 81% of 5,600 active; in the data active = inhibition above about 10%
Large screens that a line does not name were inactive (follow-up assays come after a bar, where shown). Rule as the data show it, unless noted: active = inhibition above about 27%; inactive = the rest.

Cc1ccc(NS(=O)(=O)c2c(C(=O)N3CCCCCC3)c(C)n(C)c2C)c(C)c1	none
O[C@@H]1CN(Cc2cccs2)[C@@H](c2ccc(Cl)cc2)C[C@H]1n1cc(C2CC2)nn1	none (no result: Mtb UGM inh, Rv3671c protease)
CCOC(=O)N1CCN(C(=O)c2cnn3c(C)c(Cc4ccc(C)cc4)c(C)nc23)CC1	Mtb FBA inh 34.2 | Mtb FBA confirm 114.9 | GDH-TPI counter-2 91.6
CC(C)(C)c1nnc(N/N=C/c2ccccc2)n(N)c1=O	none
CN(C)c1ccc(-c2ccnc3c2CC(C)(C(=O)NCCC(F)(F)F)O3)cc1 (configuration not stated)	Mtb FBA inh 36 (no result: Mtb UGM inh, Rv3671c protease) | Mtb FBA confirm 97 | GDH-TPI counter-2 64
COc1ccc(-c2cc(-c3ccco3)[nH]c(=O)c2C#N)cc1OC	Mtb FBA inh 49.3 | Mtb FBA confirm 44.2 | GDH-TPI counter-2 35.8
Cc1ccc(CN2CCSc3ccc(C(=O)NCC4CCCO4)cc32)cc1 (configuration not stated)	Mtb FBA inh 58 | Mtb FBA confirm 47 | GDH-TPI counter-2 23
CN(C(=O)CN1C(=O)/C(=C/c2ccc(F)cc2)SC1=S)C1CCS(=O)(=O)C1 (configuration not stated)	none
Cc1cccc(NC(=O)CNC(=O)COc2ccc(-c3ccc(C#N)cc3)cc2)c1C	Mtb FBA inh 28.8 | Mtb FBA confirm 100.6 | GDH-TPI counter-2 79.8
Cc1ccc(N2C(=O)c3ccccc3NC2c2ccccc2O)cc1 (configuration not stated)	none
CCC1(c2ccc(Cl)cc2)NC(=O)N(CC(=O)NC2CCCC(C)C2C)C1=O (configuration not stated)	none (no result: Mtb UGM inh, Rv3671c protease)
Cc1ccn2cc(CCNC(=O)COc3ccccc3)nc2c1	Mtb FBA inh 35.3 | Mtb FBA confirm 46.1 | GDH-TPI counter-2 30.1
CCCc1cc(=O)oc2cc(C)cc(OCC(=O)NCC(O)c3ccccc3)c12 (configuration not stated)	Mtb FBA inh 61.2 | Mtb FBA confirm 161.4 | GDH-TPI counter-2 151.3
Cc1cc(=O)oc2cc(OCC(=O)N3CCN(Cc4ccccc4)CC3)ccc12	Mtb FBA inh 35.2 | Mtb FBA confirm inactive | GDH-TPI counter-2 inactive
O=C(NNC(=O)c1ccc(Br)o1)c1csc(N2CCOCC2)n1	none
CN(C)Cc1c(O)ccc2c(-c3ccccc3)cc(=O)oc12	none
Cc1cc2oc(=O)c(CC(=O)O)c(C)c2c2occ(C(C)(C)C)c12	none
COc1ccccc1NC(=O)CN1C(=O)NC2(CCCc3ccccc32)C1=O (configuration not stated)	none (no result: Mtb UGM inh)
CCCCNc1c(-c2ccc(Sc3ccc(OC)cc3)cc2)nc2cc(C)ccn12	Mtb FBA inh 52.8 | Mtb FBA confirm 53.6 | GDH-TPI counter-2 59.8
CCc1nc2ccc(C(=O)NCCc3ccccn3)cn2c1N(CCC(C)C)CCN(C)C	none (no result: Mtb UGM inh, Rv3671c protease)
Cc1ccc(Cn2c(SCCN3CCCCC3)nc3c2c(=O)n(C)c(=O)n3C)cc1	Mtb FBA inh 63 | Mtb FBA confirm inactive | GDH-TPI counter-2 11
NC(=O)c1ccsc1NC(=O)CSc1nncs1	none (no result: Mtb UGM inh, Rv3671c protease)
COc1ccc(-c2cn3cccnc3n2)cc1NC(=O)C1CCCC1	none
COc1cc2c3c(c1)C(C)=CC(C)(C)N3C(=O)C2=O	Mtb FBA inh 29 | Mtb FBA confirm inactive | GDH-TPI counter-2 inactive
COc1ccc2c(c1)NP(=S)(c1ccccc1)N2C (configuration not stated)	Mtb FBA inh 27 (no result: Mtb UGM inh, Rv3671c protease) | Mtb FBA confirm 67 | GDH-TPI counter-2 55
COCCN(C(=O)CSc1nnc(-c2cccc(OC)c2)n1C)c1c(N)n(Cc2ccccc2)c(=O)[nH]c1=O	none
Cc1ccc(C)c(Cc2c(C)nc3c(C(=O)N4CCOCC4)cnn3c2C)c1	Mtb FBA inh 62.0 | GDH-TPI counter-2 active
S=c1[nH]c(-c2ccccc2)cn1/N=C/c1ccc(Br)cc1	Mtb FBA inh 32.5 | Mtb FBA confirm 170.2 | GDH-TPI counter-2 126.2
Cc1ccn2cc(CCNC(=O)C3CC=CCC3C(=O)O)nc2c1 (configuration not stated)	Mtb FBA inh 31.3 | Mtb FBA confirm active | GDH-TPI counter-2 active
CC(C)OC(=O)c1c2nc3ccccc3nc2n2c1[nH]c(=O)c1ccccc12	none (no result: Mtb FBA inh, GDH-TPI counter-1)
CCN(CC(=O)NCc1cccs1)C(=O)/C=C/c1cc(OC)ccc1OC	Mtb FBA inh 37 (no result: Mtb UGM inh) | Mtb FBA confirm 155 | GDH-TPI counter-2 115
Nc1nonc1-n1nnc(C(=O)N/N=C/c2ccc(OCc3ccccc3)cc2)c1COc1ccc(F)cc1	none
COc1ccccc1CNC(=O)COC(=O)c1nccnc1N	Mtb FBA inh 48.2 | Mtb FBA confirm inactive | GDH-TPI counter-2 inactive
COc1ccccc1NCc1cc(=O)oc2c(C)c(O)ccc12	none
Nc1c(C(=O)NCC2CCCO2)c2nc3ccccc3nc2n1Cc1ccco1 (configuration not stated)	Mtb FBA inh 86 | Mtb FBA confirm inactive | GDH-TPI counter-2 inactive
C/C(=N/Nc1ncc(Br)cn1)c1ccc(Br)cc1	none
Cc1ccc(S(=O)(=O)c2n[nH]n3c2nc(=O)c2ccccc23)cc1	none
CCOc1cc(/C=C2/N=C(c3ccc4c(c3)OCO4)OC2=O)ccc1OC(C)=O	none
CC(C)CNC(=O)c1c(N)n(Cc2ccc3c(c2)OCO3)c2nc3ccccc3nc12	Mtb FBA inh 27 | Mtb FBA confirm 79 | GDH-TPI counter-2 66
Cc1c(C)c2ccc(OCC(=O)NCCCn3ccnc3)c(C)c2oc1=O	Mtb FBA inh 43 | Mtb FBA confirm 153 | GDH-TPI counter-2 126
Cc1cc2oc(=O)c(CC(=O)NCCCN(C)C)c(C)c2c2occ(C(C)(C)C)c12	none (no result: Mtb FBA inh, GDH-TPI counter-1)
CCOC(=O)C1=CCN(S(C)(=O)=O)C1c1ccc(C)cc1 (configuration not stated)	none (no result: Mtb UGM inh, Rv3671c protease, GDH-TPI counter-1)
Cc1ccc2nc(-c3ccc4c(c3)OCCO4)cn2c1	Mtb FBA inh 62.4 | Mtb FBA confirm 195.0 | GDH-TPI counter-2 140.7
COC(=O)C1=CN(Cc2cccs2)C=C(C(=O)OC)C1c1cccc(Cl)c1	Mtb FBA inh 71.1 | Mtb FBA confirm 64.9 | GDH-TPI counter-2 53.4
O=C(COc1ccccc1)Nc1cccc(-c2nn[nH]n2)c1	none
CCOc1ccc(NC(=O)Nc2cc(-c3ccccc3)sc2C(=O)OC)cc1	none
Cc1c(NC(=O)C(C)C)cccc1-c1nc2ncccc2o1	Mtb FBA inh 28.7 | Mtb FBA confirm inactive | GDH-TPI counter-2 inactive
CN(C)c1ncc(S(=O)(=O)c2ccccc2)c(N)n1	none
CCCCNc1c(-c2ccc(OC)c(SC(C)CC)c2)nc2ccc(C)cn12 (configuration not stated)	Mtb FBA inh 40.8 | Mtb FBA confirm 74.1 | GDH-TPI counter-2 86.9
